SW480 rereplic: A quantitative high throughput screen for small molecules that induce DNA re-replication in SW480 colon adenocarcinoma cells; Potency, µM (top dose mostly 46.1 µM), without a hit: at the highest dose re-replication activation, actives largely listed as activators; SW480 DNA re-replication, Hoechst DNA content imaging, 48 h; 340,000 compounds, 1.8% hits; note: % of control where 0% means no effect; nearly all actives have a fitted effect of over 55% in size
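Cells (250 per well) received 23 nL compound or DMSO by pin tool and were kept 48 hr at 37 C, 5% CO2. Nuclei were then stained with Hoechst for 40 min and scanned for DNA content.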
PINK1 expr mod: A Quantitative High throughput Screen to Identify Chemical Modulators of PINK1 Expression | PINK1 immunofluorescence, high-content cytometry, 24 h | 410,000 compounds, 0.2% hits | Potency, µM (highest dose often 76.6 µM), without a hit: top-dose activation (PINK1 increase), most hits filed as activators | AID 624263, 2012; active = well fitted activation curve with a large enough effect; inconclusive = small, poorly fitted or top-dose-only effect; cell line not stated here; note: % of control where 0% means no effect; nearly all actives have a fitted effect of over 65% in size
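Compound titrations (5 concentrations, 24 h) on a stable cell line; DMSO and CCCP controls. Endpoint: fixed-cell PINK1 immunofluorescence with mitochondrial, cell and nuclear markers, scanned by microplate cytometer.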
KB-3-1 cytotox: qHTS assay for MDR1-selective chemotherapeutics: Primary screen using the parental adenocarcinoma cell KB-3-1 | KB-3-1 viability, CellTiter-Glo ATP luminescence, 72 h | Potency, µM (series often up to 46.1 µM), hits mostly cytotoxic | 400,000 compounds, 1.4% hits | AID 1347075, 2019; note: % is set by controls: 0 for no effect and ±100 for the full control effect; nearly all actives have a fitted effect of over 60% in size
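72 h, 37 °C compound treatment of KB-3-1 parental cells; CellTiter-Glo added, 10 min, luminescence read. Data corrected against DMSO-only plates and normalized before curve fitting.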
MCF10A rerep: A quantitative high throughput screen for small molecules that induce DNA re-replication in MCF 10a normal breast cells | MCF 10A DNA re-replication, Hoechst nuclear intensity, 48 h | Potency, µM (highest dose often 46.1 µM), for inactives: at the top dose activity, positive = re-replication, hits mostly activators | 350,000 compounds, 2.9% hits | AID 624296, 2012; note: % of control where 0% means no effect; nearly all actives have a fitted effect of over 50% in size
12-LOX inh: Primary qHTS assay for inhibitors of human arachidonate 12S-lipoxygenase (ALOX12): Round 2; 580,000 compounds, 1.1% hits; Potency, µM (top dose mostly 108 µM), for the others: top-dose activity change, negative = inhibition, usual class: inhibitors; purified 12hLO, xylenol orange hydroperoxide absorbance; Polyunsaturated fatty acid lipoxygenase ALOX12 (Homo sapiens), P18054; note: % is set by controls: 0 for no effect and ±100 for the full control effect
Target sequence (P18054 whole entry, looked up): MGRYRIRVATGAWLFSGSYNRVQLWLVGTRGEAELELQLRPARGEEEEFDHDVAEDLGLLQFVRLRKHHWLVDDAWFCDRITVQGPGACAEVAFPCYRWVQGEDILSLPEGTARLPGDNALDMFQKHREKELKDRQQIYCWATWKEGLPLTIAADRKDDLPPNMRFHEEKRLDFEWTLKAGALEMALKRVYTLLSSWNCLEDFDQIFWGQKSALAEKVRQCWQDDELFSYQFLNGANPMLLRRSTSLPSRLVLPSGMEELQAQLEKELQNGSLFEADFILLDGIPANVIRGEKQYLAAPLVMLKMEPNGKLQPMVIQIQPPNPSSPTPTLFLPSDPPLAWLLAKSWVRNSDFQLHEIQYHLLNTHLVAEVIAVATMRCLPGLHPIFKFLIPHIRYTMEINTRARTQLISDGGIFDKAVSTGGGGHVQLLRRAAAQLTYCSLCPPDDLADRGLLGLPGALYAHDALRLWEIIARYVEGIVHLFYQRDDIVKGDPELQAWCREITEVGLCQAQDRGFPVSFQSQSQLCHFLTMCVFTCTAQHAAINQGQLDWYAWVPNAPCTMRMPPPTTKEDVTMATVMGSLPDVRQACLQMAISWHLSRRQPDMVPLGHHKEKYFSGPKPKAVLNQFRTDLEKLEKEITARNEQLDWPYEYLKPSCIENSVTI
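Hydroperoxide product was detected by ferrous iron/xylenol orange as the 573 to 405 nm absorbance ratio. Arachidonic acid at 40 uM (final) was turned over for 30 min at room temperature by 150 nM human 12hLO, pH 7.0 Hepes buffer, after 15 min compound preincubation.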
KB-V1 MDR tox: qHTS assay for MDR1-selective chemotherapeutics: Primary screen using the drug-selected MDR subline cells KB-V1. KB-V1 MDR cells viability, CellTiter-Glo, 72 h. Potency, µM (series often up to 46.1 µM), most hits filed as cytotoxic. 400,000 compounds, 3.4% hits; note: % is set by controls: 0 for no effect and ±100 for the full control effect; nearly all actives have a fitted effect of over 60% in size
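Compound-treated KB-V1 multidrug-resistant cells, 72 h, 37 degrees C; viability by CellTiter-Glo. Fitted qHTS curves give the values.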
Active calls of the source: *; i = inactive; ? = inconclusive; nt = no result shown; ! = not confirmed by another sample; [ ] = remark or other dose. Most compounds without a hit are left out; they make up all but 5.8% or so of the library. Unless noted, calls come from the whole dose curve; as a rule, active = well fitted curve in the direction sought with a large enough effect; inconclusive = small, poorly fitted or top-dose-only effect, or another doubt; inactive = no such curve, though single readings can be large; an effect the other way counts as inactive or inconclusive. Potency is the fitted concentration of half-maximal effect.

SMILES	SW480 rereplic	PINK1 expr mod	KB-3-1 cytotox	MCF10A rerep	12-LOX inh	KB-V1 MDR tox
Cc1cc2cc3c(=O)[nH]c(=O)nc-3n(CC(O)C(O)C(O)CO)c2cc1C (stereo unspecified)	21µM*	2%	i	?	-27%	i
Cc1ccc(-c2csc(N)c2C#N)c(C)c1	nt	nt	nt	nt	22µM*	nt
COCCCNC(=O)N1CCC2(CC1)CC(N(Cc1ccc(F)cc1)C1CC1)CCO2 (stereo unspecified)	nt	nt	nt	nt	38%	nt
Cc1nc(N)sc1C(=O)N/N=C/c1ccc([N+](=O)[O-])cc1	-92%	0%	i	17%	3%	i
Cc1ccc(/C=N/Nc2cc(C)nc(N3CCOCC3)n2)cc1	-8%	10%	i	10%	0%	i
COc1ccc(-n2nc3n(c2=O)CCN(Cc2cccc4ccccc24)C3)cc1	nt	nt	nt	nt	1%[6.33 µM]	nt
COc1cc(/C=C2\SC(=O)N(c3ccc(O)cc3)C2=O)cc(OC)c1OC	3%	3%	i	?	-7%	i
COc1ccc(CCNC(=O)Nc2ccc3c(c2)c(=O)n(C)n3Cc2ccc(Cl)cc2)cc1OC	nt	1%	i	nt	?	i
COc1ccc(NC(=O)CCOc2ccc(C)cc2)cc1S(=O)(=O)N1CCOCC1	-9%	-2%	i	1%	207%	18µM*
CC(C(=O)NCCN1CCCC1)C1CCN(C(=O)c2ccc3nc(-c4ccccc4)oc3c2)CC1 (stereo unspecified)	nt	nt	nt	nt	0%	nt
Cc1ccc(Cc2c[nH]c(=S)s2)cc1	7%	1%	i	?	35µM*	i
CCN1c2cc(C(=O)Nc3cccc(Cl)c3)ccc2C(=O)N2CCCCCC21 (stereo unspecified)	nt	nt	nt	nt	5%	nt
Cc1ccc(-c2csc3nc[nH]c(=S)c23)cc1C	?	2%	?	?	28µM*	13µM*
Cc1ccc(-n2nc(C)cc2Nc2ncc(Cl)cc2Cl)cc1	?	4%	i	?	0%	21µM*
Cc1cc2[nH]c(=O)c(=O)[nH]c2cc1S(=O)(=O)N1CCN(c2cccc(C(F)(F)F)c2)CC1	-11%	7%	i	16µM*	?	i
CCCCCCCCCCCCCCCC[N+](C)(C)CCl	21µM*	-5%	?	25%	?	i
CCOc1ccccc1OCCCC(=O)Nc1nc2ccccc2[nH]1	12%	7%	i	5%	?	i
CC(=O)N1CCN(c2nc3c(s2)CC(C(=O)Nc2cc(F)cc(F)c2)CC3)CC1 (stereo unspecified)	nt	nt	nt	nt	7%	nt
CC(Sc1cc(C(=O)NC2CC2)c2ccccc2n1)C(=O)N1CCCC1 (stereo unspecified)	nt	nt	nt	nt	-17%	nt
C/C(=N\O)c1ccc2c3ccccc3n(C)c2c1	0%	0%	2.6µM*	-1%	-13%	?
CCCCC1=CC2=CC(=O)C(C)(OC(=O)CCc3ccccc3)C(=O)C2=CO1 (stereo unspecified)	-47%	0%	i	30%	13µM*	i
Cc1cccc[n+]1CCCCCCCCCC[n+]1ccccc1C	-22%	2%	1.5µM*	-2%	14µM*!	i
Cc1ccc(NC(=O)c2ccco2)c(NC(=O)c2ccccc2)c1	-1%	-1%	i	-1%	0%	i
Clc1ccccc1-c1noc(-c2ccc(Br)cc2)n1	nt	nt	nt	nt	5%	nt
Cc1c(Cl)cccc1NC(=O)C1CCCN(C(=O)Cc2cccc3ccccc23)C1 (stereo unspecified)	nt	nt	nt	nt	-9%	nt
CCn1cc(CNC(=O)c2cc(-c3cccc(C)c3)nc3ccccc23)cn1	nt	nt	nt	nt	-23%	nt
CCOc1ccc(CCN2C(=S)N([C@@H](CC(C)C)CN3CCCC3CN3C(=S)NC[C@@H]3CC(C)C)C[C@@H]2Cc2ccccc2)cc1 (stereo partly specified)	-9%	0%	i	-4%	14µM*	i

Source: PubChem
